In ChEMBL document CHEMBL3988442, “University of Dundee, Small-Polar-MMV Screening Library” (2021):
Among all 53,000 compounds or so, about 900 (1.7%) showed an effect of 50% or more. The sample holds strong results, similar compounds and a random draw of the others, so the mix is not that of the screen.

system: Mycobacterium tuberculosis; assay: Cornell - Phenotypic assay to identify agents that inhibit growth of Mycobacterium tuberculosis; format: functional; parameters: scale not given: direction of the effect not stated beside the values; settings: 10 mM as filed; unlikely as a test dose

SMILES | Percent Effect [%]
CCn1cc(S(=O)(=O)NCC2(N3CCOCC3)CCCCC2)c(C)n1 | -12.17
Cc1cc(NC(=O)C(c2cccc(F)c2)N2CCOCC2)sn1 (stereo not given) | -15.26
CN1CCN(c2nc(O)cc(Cc3ccccc3F)n2)CC1 | 10.81
CCCc1nc(N2CCC(C)CC2)c2c(n1)c(C)nn2CC | 17.45
CN1CCN(c2cc(N3CCCC3CO)ncn2)Cc2ccccc21 (stereo not given) | -16.34
COc1cccc2c3c(c(=O)n(C)c12)CCC(C)(C)O3 | 52.61
CN(C)S(=O)(=O)c1ccc(-c2nc(C#N)c(NC(C)(C)C)o2)o1.Cl | 104.3
Cn1ccnc1CNC1CCCOc2c1ccc1ccccc21 (stereo not given) | 21.15
COc1ccc(C)cc1CN1CCC(c2cc3ncccc3cn2)CC1.Cl | 102.1
Cc1cc(N2CCC(C(=O)O)(n3ccc(C(C)(C)C)n3)CC2)nc(N)n1 | 5.557
CNc1c(NCc2ccco2)c(=O)c1=O | -73.54
O=C(O)C(F)(F)F.O=C(O)C(F)(F)F.O=C(O)c1c(-c2cccnc2)ncc2c1CCN(Cc1ccccn1)C2 | -51.27
CCCc1cncnc1N1CCC(NCc2cc3ccccc3[nH]2)CC1 | 109.8
Cc1cc(C)n(CC2CCCN2CCCc2nc3ccccc3o2)n1 (stereo not given) | 14.18
O=C(Cc1ccn[nH]1)N1CCc2cc(Br)sc2C1 | 17.86
COc1c(C)cnc(CN(C)C(=O)c2cccc(NC(N)=O)c2)c1C | 25.72
Cn1ncnc1NCc1ccc(Cl)cc1 | -4.993
COc1cccc(NC(=O)NCc2cnn(C)c2)c1 | 2.363
CN(C)C(=O)CNC(=O)c1ccn(-c2ccc3ccccn23)n1 | 8.811
O=S(=O)(NCCNc1ccc(-n2cccc2)nn1)c1ccccc1 | 105.3
Cc1ccccc1S(=O)(=O)N[C@@H]1CC[C@@H](N2CCNC(=O)C2)[C@@H]1O | 54.18
Cc1nn(C)c(C)c1S(=O)(=O)NCCn1ccc(-c2cccs2)n1 | -2.587
CNc1cc(C2CCCN2C(=O)c2ccc(=O)[nH]n2)ccn1.O=CO (stereo not given) | 2.671
O=C(CN1CCC2(CC1)NC(=O)c1cc(Br)ccc1N2)NC1CC1 | -67.58
CCc1ccc(S(=O)(=O)Nc2ccn(CC(=O)OC)n2)cc1 | 68.94

SMILES | Percent Effect [%]
Cc1nn(C)cc1NC(=O)CN1CCC(Oc2cnccn2)CC1 | 11.01
O=S(=O)(NCCCn1cncn1)c1ccc2c(c1)CCC2 | -2.394
CN(C)C(=O)[C@@H]1CCO[C@@H]2CCN(Cc3ccc4c(c3)OCO4)C[C@@H]21.O=C(O)C(F)(F)F | -46.82
CCc1csc(CNc2nc3c(s2)c(C)nn3C)n1 | -15.98
O=S(=O)(Nc1ccc(N2CCOCC2)cc1)c1cccc(F)c1 | 107.6
Cc1nc2sccn2c1CN(CCCN(C)C)Cc1ccco1.O=C(O)CC(O)(CC(=O)O)C(=O)O | 33.13
CC1CCN(S(=O)(=O)NC(C)Cc2ccco2)CC1 (stereo not given) | 45
Cc1ccc(-c2noc(C3CCN3C(=O)c3ccn(C)n3)n2)s1 (stereo not given) | 54.98
CO[C@@H]1CCN(C(=O)Cc2cccc(F)c2)[C@H]1Cc1cccnc1.O=C(O)C(F)(F)F | -8.358
CCC(C(=O)NCCc1nc(C)cc(C(F)(F)F)n1)n1cccn1 (stereo not given) | -40.59
O=C(O)C1(Oc2ccc3ccccc3c2)CCN(c2ncccn2)CC1 | 20.42
COc1ccc(CNC(=O)C(NC(=O)Cc2ccccc2)C(C)C)cn1 (stereo not given) | -38.43
Cc1nnc(CN(Cc2ccccc2Br)C2CC2)o1 | 42.91
Cc1nn(CC(=O)N2CCN(c3ccncc3)CC2)c(C)c1Cl | 1.786
COc1cccc(CN2CC[C@H](NC(C)=O)[C@@H](O)CC2)c1F | -15.13
CC1c2ncc(COCC3CC3)n2CCN1C(=O)c1ccn(C)n1 (stereo not given) | 14.69
CN(C)CC(=O)N1CC2(CCN(C(=O)Nc3ccccc3)C2)C1.O=C(O)C(F)(F)F | -36.23
Cn1cccc1C(CNC(=O)COc1ccc(Cl)cc1Cl)N1CCCC1 (stereo not given) | 27.47
Cc1cc(C(F)(F)F)nn1CCCNC(=O)C1CCCO1 (stereo not given) | -51.46
CSC(C)C(=O)N1CCCN(Cc2nccn2C)CC1 (stereo not given) | -38.31
O=C(NS(=O)(=O)c1cc(Cl)sc1Cl)c1cccc2c1OCCO2 | 1.673
CCCS(=O)(=O)N1CCN(Cc2ccco2)CC1.O=C(O)C(=O)O | -8.655
COc1cccc(-c2cccc(-c3ccn(CC4COCCO4)n3)c2)n1 (stereo not given) | -2.003
CCOCC(=O)N1CCC(CSCc2ccco2)CC1 | 34.18
Cc1cccc(-c2nccnc2C2CCN(C)CC2)c1C | -15.39
